# Measurements taken from PubChem BioAssay (Tox21).
# Several values for one entry are separate records, joined by “and”; a condition that tells them apart may be missing. Equal values may be shown once. Records with an inconclusive call do not appear. Activity calls are given as the source filed them. Calls follow the shape of the dose curve; as a rule, active = well fitted curve in the direction sought with a large enough effect in the repeat runs; inconclusive = weak or mixed curves; inactive = no such curve, though single readings can be large; an effect the other way counts as inactive or inconclusive.
# Molecular target: Luciferin 4-monooxygenase (Photinus pyralis) (UniProt P08659)
# Test: qHTS assay to identify small molecule inhibitors of firefly luciferase (AID 1224835); also: nearly all actives have a fitted effect of over 25% in size
# Conditions: purified P. pyralis luciferase, luminescence inhibition; series mostly up to 115 µM; activity change, negative = inhibition: at the top concentration
# Outline: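 Inhibition of purified Photinus luciferase is measured by luminescence. Substrate levels (D-luciferin, ATP) sit at their KM values. Each compound is tested in a concentration series.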
# % is scaled to controls: 0 for no effect and ±100 for the full control effect.
# Sequence of Luciferin 4-monooxygenase (Photinus pyralis) (P08659 whole entry, looked up): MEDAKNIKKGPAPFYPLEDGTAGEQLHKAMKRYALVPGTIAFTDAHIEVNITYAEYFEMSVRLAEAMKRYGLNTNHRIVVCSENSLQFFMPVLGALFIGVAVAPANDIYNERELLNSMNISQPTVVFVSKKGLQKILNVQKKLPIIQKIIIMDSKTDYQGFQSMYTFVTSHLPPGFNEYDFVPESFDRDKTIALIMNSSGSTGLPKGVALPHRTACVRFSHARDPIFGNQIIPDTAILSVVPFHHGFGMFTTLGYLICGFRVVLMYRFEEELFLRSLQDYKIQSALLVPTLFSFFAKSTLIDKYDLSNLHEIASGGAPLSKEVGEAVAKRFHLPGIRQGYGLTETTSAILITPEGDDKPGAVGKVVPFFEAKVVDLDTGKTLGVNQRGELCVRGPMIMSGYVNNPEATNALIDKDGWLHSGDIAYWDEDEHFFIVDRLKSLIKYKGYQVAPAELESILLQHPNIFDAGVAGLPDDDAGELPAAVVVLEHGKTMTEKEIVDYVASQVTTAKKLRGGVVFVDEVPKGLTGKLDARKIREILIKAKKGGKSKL
SMILES,"activity change, negative = inhibition",Potency
O=C(CCCN1CCC(O)(c2cccc(C(F)(F)F)c2)CC1)c1ccc(F)cc1,-2.06% [at 52.9 µM] (inactive),
CCO/C([O-])=N/c1c[n+](N2CCOCC2)no1,-6.46% [at 52.9 µM] (inactive),
O=C(O)CN(CCOCCOCCN(CC(=O)O)CC(=O)O)CC(=O)O,0.561% [at 0.435 µM] (inactive),
Cc1cccc(C)c1NC(=O)C(C)N (configuration not stated),2.32% [at 52.9 µM] (inactive),
CCN1CCC[C@H]1CNC(=O)c1c(O)c(Cl)cc(Cl)c1OC,0.944% [at 52.9 µM] (inactive),
CCOC(=O)Nc1ccc(NCc2ccc(F)cc2)nc1N,-7.91% [at 52.9 µM] (inactive),
CC(C(=O)O)c1ccc(CC2CCCC2=O)cc1 (configuration not stated),1.79% [at 52.9 µM] (inactive),
COCCc1ccc(OCC(O)CNC(C)C)cc1 (configuration not stated),,inactive
Nc1nc2c(ncn2COC(CO)CO)c(=O)[nH]1,2.1% [at 52.9 µM] (inactive),
CC(C[N+](C)(C)C)OC(N)=O (configuration not stated),-1.36% [at 52.9 µM] (inactive),
Nc1c2c(nc3ccccc13)CCCC2O (configuration not stated),3.75% [at 52.9 µM] (inactive),
Cc1[nH]c(=O)c(C#N)cc1-c1ccc2nccn2c1,-1.93% [at 52.9 µM] (inactive),

# Test system: not listed separately
# Test: qHTS assay to identify small molecule agonists of the constitutive androstane receptor (CAR) signaling pathway - cell viability counter screen (AID 1224836); also: nearly all actives have a fitted effect of over 45% in size; also: potency is read from the fitted curve at half-maximal effect
# Conditions: HepG2-CYP2B6-hCAR viability, CellTiter-Fluor, 23 h, PK11195 added to every well; series mostly up to 92.4 µM; viability change, negative = cytotoxic: at the top concentration
# Outline: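 Double-stable HepG2 hepatoma cells (hCAR plus CYP2B6-2.2kb) are treated for 23 h at 37 C with test compounds in 15-point concentration series. PK11195 at 0.75 uM final is co-added. Cell viability is quantified by CellTiter-Fluor.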
SMILES,"viability change, negative = cytotoxic",Potency
OC(CCN1CCCCC1)(c1ccccc1)C1CC2C=CC1C2 (configuration not stated),-16.2% [at 42.5 µM] (inactive),
CC(=O)OCC(=O)[C@@]1(O)CC[C@H]2[C@@H]3CCC4=CC(=O)CC[C@]4(C)[C@H]3C(=O)C[C@@]21C,6.26% [at 42.5 µM] (inactive),
CC(C)(c1ccc(O)cc1)c1ccc(O)cc1,,inactive
CCCN(CCC)CCc1cccc2c1CC(=O)N2,-1.16% [at 42.5 µM] (inactive),
Cc1ccc(=O)n(-c2ccccc2)c1,5.81% [at 42.5 µM] (inactive),
CCCCCCCCCCCC,-0.708% (inactive),
c1ccc([C@H]2CN3CCSC3=N2)cc1,2.1% [at 42.5 µM] (inactive),
c1cnc(N2CCN(Cc3ccc4c(c3)OCO4)CC2)nc1,1.47% [at 42.5 µM] (inactive),
COC(=O)c1c(Cl)c(Cl)c(C(=O)OC)c(Cl)c1Cl,,inactive
C[C@](N)(Cc1ccc(O)cc1)C(=O)O,11.1% [at 8.39 µM] (inactive),
N[C@H](C(=O)O)c1ccc(O)cc1,-1.44% [at 19 µM] (inactive),
CCn1ccnc1CC1COc2ccccc2O1 (configuration not stated),-1.17% [at 42.5 µM] (inactive),
Brc1c(NC2=NCCN2)ccc2nccnc12,-0.0068% [at 42.5 µM] (inactive),
CCN1CCC[C@H]1CNC(=O)c1cc(S(N)(=O)=O)ccc1OC,4.57% [at 42.5 µM] (inactive),
NC(CSCC(=O)O)C(=O)O (configuration not stated),3.19% [at 42.5 µM] (inactive),
COC(=O)C1=C(C)NC(C)=C(C(=O)OC)C1c1ccccc1[N+](=O)[O-],-0.702% [at 42.5 µM] (inactive),
CO[Si](CCCOCC1CO1)(OC)OC (configuration not stated),,inactive
COC(=O)[C@@H](N)Cc1ccc(O)c(O)c1,4.53% [at 42.5 µM] (inactive),
C[C@H](NC(CCc1ccccc1)C(=O)O)C(=O)N1CCC[C@H]1C(=O)O (some centres not stated),6.01% [at 42.5 µM] (inactive),
CC(C)NCC(O)c1ccc(NS(C)(=O)=O)cc1 (configuration not stated),-3.14% (inactive),
O=C(CCCN1CCC(O)(c2cccc(C(F)(F)F)c2)CC1)c1ccc(F)cc1,-4.63% [at 42.5 µM] (inactive),
CN(C)CCCN1c2ccccc2CCc2ccc(Cl)cc21,,48.6 µM (active) and 29.8 µM (active)
CCO/C([O-])=N/c1c[n+](N2CCOCC2)no1,3.55% [at 42.5 µM] (inactive),
O=C(O)CN(CCOCCOCCN(CC(=O)O)CC(=O)O)CC(=O)O,-0.739% [at 0.349 µM] (inactive),
Cc1cccc(C)c1NC(=O)C(C)N (configuration not stated),-9.13% [at 42.5 µM] (inactive),
CCN1CCC[C@H]1CNC(=O)c1c(O)c(Cl)cc(Cl)c1OC,2.13% [at 42.5 µM] (inactive),
CC(C(=O)O)c1ccc(CC2CCCC2=O)cc1 (configuration not stated),4.79% [at 42.5 µM] (inactive),
Nc1nc2c(ncn2COC(CO)CO)c(=O)[nH]1,-2.49% [at 42.5 µM] (inactive),
Nc1c2c(nc3ccccc13)CCCC2O (configuration not stated),-0.42% [at 42.5 µM] (inactive),
Cc1[nH]c(=O)c(C#N)cc1-c1ccc2nccn2c1,4.49% [at 42.5 µM] (inactive),
